Measurements taken from ChEMBL document CHEMBL2218924, “A broad activity screen in support of a chemogenomic map for kinase signalling research and drug discovery” (Biochem J, 2013).

Assays:
[1] = molecular target: T1, Ephrin type-B receptor 1 (Homo sapiens) (UniProt P54762); settings: at 10 µM
T1 sequence (whole entry): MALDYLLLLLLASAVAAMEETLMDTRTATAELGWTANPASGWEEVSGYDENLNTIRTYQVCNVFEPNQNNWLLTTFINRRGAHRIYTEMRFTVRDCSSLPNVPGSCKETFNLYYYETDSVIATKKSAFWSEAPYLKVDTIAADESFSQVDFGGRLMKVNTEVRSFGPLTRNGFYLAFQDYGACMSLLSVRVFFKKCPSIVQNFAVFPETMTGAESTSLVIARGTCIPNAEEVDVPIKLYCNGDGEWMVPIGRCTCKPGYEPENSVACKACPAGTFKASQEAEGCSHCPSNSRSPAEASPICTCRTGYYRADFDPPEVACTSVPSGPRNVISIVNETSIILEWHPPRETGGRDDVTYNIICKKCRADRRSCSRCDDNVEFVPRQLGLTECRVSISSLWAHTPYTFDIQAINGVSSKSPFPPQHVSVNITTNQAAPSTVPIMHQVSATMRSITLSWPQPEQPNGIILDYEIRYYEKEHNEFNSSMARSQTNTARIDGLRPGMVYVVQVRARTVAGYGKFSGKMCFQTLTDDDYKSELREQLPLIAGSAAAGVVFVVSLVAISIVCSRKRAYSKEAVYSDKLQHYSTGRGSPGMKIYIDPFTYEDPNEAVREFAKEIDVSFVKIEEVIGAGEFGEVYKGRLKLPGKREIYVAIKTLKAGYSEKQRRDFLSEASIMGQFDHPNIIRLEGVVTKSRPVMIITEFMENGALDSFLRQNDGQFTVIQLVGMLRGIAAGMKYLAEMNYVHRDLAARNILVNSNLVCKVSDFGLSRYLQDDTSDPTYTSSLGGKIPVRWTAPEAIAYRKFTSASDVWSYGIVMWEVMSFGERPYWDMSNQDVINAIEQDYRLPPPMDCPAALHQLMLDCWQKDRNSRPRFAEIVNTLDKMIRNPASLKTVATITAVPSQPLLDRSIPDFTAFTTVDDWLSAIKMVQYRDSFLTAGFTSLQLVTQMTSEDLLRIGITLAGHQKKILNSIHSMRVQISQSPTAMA

[2] = molecular target: T2, Ephrin type-B receptor 2 (Homo sapiens) (UniProt P29323); settings: at 1 µM
T2 sequence (whole entry): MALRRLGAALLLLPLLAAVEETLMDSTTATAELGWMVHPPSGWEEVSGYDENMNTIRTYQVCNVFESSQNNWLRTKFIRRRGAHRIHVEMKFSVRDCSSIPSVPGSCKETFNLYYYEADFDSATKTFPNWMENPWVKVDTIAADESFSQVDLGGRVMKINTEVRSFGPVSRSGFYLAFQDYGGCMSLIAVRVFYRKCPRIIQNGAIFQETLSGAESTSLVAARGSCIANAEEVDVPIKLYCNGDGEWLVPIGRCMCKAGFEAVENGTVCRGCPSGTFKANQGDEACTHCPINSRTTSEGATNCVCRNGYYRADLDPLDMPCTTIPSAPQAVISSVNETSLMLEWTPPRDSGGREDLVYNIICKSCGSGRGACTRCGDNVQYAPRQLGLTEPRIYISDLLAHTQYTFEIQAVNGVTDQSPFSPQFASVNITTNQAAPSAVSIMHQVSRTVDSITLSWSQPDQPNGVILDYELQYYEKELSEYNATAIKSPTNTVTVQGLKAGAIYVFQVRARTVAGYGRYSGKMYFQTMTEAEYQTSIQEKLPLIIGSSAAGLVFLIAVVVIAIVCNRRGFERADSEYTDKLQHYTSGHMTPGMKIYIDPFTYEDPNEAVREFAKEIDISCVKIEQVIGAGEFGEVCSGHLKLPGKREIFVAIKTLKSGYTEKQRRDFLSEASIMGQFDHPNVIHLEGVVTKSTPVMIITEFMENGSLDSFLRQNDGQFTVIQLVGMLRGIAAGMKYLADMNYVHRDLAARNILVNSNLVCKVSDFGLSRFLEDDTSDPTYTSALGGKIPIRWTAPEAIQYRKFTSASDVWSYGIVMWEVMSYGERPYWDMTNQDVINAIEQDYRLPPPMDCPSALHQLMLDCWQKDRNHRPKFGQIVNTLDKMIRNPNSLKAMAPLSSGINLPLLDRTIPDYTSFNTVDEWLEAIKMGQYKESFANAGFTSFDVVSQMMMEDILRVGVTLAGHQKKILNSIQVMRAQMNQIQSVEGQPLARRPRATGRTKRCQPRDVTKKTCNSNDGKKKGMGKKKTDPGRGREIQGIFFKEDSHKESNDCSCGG

[3] = molecular target: T2, Ephrin type-B receptor 2 (Homo sapiens); settings: at 10 µM
[4] = molecular target: T3, Ephrin type-B receptor 3 (Homo sapiens) (UniProt P54753); settings: at 1 µM
T3 sequence (whole entry): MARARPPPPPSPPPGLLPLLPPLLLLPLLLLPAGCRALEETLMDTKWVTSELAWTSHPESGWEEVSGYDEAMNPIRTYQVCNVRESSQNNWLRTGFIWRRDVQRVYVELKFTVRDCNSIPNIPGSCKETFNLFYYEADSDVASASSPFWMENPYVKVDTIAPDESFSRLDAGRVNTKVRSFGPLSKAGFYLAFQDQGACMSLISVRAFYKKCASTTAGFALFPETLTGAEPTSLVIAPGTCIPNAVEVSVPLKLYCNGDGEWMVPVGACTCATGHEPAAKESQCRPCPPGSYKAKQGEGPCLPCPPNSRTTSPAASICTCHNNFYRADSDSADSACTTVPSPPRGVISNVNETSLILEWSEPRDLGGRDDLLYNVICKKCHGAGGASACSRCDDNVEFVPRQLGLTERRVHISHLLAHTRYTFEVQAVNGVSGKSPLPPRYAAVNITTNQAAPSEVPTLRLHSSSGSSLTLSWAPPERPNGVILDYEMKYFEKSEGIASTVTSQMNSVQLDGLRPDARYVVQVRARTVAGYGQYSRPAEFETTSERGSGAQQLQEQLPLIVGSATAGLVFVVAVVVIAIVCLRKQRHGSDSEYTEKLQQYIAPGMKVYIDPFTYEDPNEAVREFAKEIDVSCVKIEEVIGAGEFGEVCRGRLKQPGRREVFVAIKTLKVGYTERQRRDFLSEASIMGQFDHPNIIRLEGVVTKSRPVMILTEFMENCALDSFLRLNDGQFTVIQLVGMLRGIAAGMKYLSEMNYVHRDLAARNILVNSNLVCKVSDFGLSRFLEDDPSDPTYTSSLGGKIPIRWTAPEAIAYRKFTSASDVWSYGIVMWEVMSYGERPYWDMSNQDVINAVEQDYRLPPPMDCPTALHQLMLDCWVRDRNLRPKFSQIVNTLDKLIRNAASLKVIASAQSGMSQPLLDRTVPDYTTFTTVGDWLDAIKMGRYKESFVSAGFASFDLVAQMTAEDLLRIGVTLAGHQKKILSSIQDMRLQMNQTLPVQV

[5] = molecular target: T3, Ephrin type-B receptor 3 (Homo sapiens); settings: at 10 µM
[6] = molecular target: T4, Ephrin type-B receptor 4 (Homo sapiens) (UniProt P54760); settings: at 1 µM
T4 sequence (whole entry): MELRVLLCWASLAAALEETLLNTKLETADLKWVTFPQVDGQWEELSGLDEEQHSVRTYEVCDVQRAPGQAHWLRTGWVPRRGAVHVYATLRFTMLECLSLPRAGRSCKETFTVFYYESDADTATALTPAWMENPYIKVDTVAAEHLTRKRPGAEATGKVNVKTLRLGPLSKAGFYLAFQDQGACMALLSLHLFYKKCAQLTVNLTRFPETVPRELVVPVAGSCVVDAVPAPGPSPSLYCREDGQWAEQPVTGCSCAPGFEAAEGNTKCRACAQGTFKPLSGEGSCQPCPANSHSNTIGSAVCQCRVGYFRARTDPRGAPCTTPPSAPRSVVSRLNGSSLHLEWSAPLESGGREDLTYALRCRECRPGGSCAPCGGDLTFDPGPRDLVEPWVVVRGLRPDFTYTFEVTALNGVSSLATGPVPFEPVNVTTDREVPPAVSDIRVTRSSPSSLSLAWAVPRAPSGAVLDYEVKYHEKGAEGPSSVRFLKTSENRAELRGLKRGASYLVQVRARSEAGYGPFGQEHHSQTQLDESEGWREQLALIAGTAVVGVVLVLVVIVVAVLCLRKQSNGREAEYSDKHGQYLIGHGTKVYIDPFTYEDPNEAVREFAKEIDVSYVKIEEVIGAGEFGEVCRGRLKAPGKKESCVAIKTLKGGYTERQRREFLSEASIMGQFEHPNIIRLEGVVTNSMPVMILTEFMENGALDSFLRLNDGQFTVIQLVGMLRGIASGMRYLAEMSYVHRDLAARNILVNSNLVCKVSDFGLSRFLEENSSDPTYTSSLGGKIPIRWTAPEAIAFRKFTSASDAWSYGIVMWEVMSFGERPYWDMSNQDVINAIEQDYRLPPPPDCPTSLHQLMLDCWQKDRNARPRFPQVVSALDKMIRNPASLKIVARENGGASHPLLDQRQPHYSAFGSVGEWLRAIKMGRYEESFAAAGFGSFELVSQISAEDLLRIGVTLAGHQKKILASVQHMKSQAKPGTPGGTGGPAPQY

[7] = molecular target: T4, Ephrin type-B receptor 4 (Homo sapiens); settings: at 10 µM
[8] = molecular target: Receptor tyrosine-protein kinase erbB-4 (Homo sapiens) (UniProt Q15303); settings: at 1 µM
Chain of Receptor tyrosine-protein kinase erbB-4 (Homo sapiens) (Q15303 whole entry): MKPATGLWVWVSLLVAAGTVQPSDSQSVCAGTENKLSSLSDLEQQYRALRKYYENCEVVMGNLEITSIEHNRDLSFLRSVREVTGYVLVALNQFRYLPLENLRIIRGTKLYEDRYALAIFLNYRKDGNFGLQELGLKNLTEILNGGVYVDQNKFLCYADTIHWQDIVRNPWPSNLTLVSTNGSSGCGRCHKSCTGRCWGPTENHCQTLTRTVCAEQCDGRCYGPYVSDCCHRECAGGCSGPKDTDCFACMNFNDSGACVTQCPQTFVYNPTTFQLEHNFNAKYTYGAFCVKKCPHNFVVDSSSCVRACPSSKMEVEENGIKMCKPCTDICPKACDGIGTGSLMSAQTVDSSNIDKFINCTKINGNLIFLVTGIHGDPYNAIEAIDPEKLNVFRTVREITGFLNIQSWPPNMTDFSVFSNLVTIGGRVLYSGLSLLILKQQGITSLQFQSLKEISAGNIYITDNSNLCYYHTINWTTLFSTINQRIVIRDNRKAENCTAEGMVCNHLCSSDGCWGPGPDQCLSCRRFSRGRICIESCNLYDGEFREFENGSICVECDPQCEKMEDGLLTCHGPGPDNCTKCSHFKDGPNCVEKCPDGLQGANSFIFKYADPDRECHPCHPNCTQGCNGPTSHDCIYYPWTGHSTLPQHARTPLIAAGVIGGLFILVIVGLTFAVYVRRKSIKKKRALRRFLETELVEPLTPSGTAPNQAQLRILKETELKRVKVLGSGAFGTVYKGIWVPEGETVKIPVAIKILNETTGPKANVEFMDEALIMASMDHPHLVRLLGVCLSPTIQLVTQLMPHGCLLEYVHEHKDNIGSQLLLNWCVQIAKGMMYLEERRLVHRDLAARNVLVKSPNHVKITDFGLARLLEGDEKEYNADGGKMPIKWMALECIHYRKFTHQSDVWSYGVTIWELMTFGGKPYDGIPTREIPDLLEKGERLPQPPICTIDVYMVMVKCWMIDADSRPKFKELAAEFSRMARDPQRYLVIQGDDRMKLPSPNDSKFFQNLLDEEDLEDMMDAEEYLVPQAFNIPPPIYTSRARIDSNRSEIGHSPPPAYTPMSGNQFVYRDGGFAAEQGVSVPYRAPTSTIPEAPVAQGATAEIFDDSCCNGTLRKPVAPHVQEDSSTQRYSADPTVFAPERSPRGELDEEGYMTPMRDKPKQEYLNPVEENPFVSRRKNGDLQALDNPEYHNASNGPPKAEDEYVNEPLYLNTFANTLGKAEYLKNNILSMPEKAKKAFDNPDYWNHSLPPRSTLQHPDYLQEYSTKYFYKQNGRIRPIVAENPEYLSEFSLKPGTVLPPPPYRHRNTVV

[9] = molecular target: Receptor tyrosine-protein kinase erbB-4 (Homo sapiens) (UniProt Q15303); settings: at 10 µM
[10] = molecular target: Focal adhesion kinase 1 (Homo sapiens) (UniProt Q05397); settings: at 1 µM
[11] = molecular target: Focal adhesion kinase 1 (Homo sapiens) (UniProt Q05397); settings: at 10 µM
[12] = molecular target: Fibroblast growth factor receptor 1 (Homo sapiens) (UniProt P11362); settings: at 1 µM
Chain of Fibroblast growth factor receptor 1 (Homo sapiens) (P11362 22-822 limits assumed): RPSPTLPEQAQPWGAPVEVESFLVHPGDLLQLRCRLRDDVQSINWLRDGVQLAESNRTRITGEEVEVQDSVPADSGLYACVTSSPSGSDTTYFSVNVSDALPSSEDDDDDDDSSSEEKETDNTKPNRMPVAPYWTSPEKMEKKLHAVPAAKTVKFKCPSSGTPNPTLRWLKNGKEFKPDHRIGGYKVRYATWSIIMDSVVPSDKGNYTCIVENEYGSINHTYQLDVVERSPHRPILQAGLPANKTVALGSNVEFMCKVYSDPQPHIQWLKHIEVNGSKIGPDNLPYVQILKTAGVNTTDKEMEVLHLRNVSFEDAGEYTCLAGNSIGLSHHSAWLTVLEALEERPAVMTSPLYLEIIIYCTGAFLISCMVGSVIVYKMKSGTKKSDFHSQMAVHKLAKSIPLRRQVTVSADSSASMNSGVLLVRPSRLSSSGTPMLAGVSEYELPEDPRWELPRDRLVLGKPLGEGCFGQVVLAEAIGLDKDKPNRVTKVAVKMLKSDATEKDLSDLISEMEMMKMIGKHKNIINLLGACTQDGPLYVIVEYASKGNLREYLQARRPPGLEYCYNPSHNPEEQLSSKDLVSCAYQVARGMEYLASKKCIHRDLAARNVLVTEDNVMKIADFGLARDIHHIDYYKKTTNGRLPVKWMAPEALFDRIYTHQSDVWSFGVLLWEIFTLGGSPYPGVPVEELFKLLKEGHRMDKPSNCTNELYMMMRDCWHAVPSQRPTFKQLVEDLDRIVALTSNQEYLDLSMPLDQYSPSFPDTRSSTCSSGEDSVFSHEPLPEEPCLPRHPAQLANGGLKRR

[13] = molecular target: Fibroblast growth factor receptor 1 (Homo sapiens) (UniProt P11362); settings: at 10 µM
[14] = molecular target: Fibroblast growth factor receptor 2 (Homo sapiens) (UniProt P21802); settings: at 1 µM
Chain of Fibroblast growth factor receptor 2 (Homo sapiens) (P21802 22-821 limits assumed): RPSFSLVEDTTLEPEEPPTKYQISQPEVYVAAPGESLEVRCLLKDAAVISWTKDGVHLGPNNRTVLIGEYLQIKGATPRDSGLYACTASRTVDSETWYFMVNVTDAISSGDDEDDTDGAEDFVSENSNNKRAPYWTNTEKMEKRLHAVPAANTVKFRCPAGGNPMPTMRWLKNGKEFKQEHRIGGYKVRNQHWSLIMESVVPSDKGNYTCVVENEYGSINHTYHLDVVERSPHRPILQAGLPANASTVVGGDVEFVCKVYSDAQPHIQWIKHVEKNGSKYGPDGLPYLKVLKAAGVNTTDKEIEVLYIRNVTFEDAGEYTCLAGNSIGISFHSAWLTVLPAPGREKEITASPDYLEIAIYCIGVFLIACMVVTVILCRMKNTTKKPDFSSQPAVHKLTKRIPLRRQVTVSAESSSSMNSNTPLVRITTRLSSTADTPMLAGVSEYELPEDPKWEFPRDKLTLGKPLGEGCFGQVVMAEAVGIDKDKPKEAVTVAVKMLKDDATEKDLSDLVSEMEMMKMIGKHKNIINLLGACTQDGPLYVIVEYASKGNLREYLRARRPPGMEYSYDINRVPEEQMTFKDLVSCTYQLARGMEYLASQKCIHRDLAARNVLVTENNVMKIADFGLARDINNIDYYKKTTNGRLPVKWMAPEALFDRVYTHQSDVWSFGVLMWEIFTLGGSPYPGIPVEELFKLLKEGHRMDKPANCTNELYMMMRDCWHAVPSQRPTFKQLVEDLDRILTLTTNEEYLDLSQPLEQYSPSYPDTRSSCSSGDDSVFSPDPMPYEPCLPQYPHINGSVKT

[15] = molecular target: Fibroblast growth factor receptor 2 (Homo sapiens) (UniProt P21802); settings: at 10 µM
[16] = molecular target: Fibroblast growth factor receptor 3 (Homo sapiens) (UniProt P22607); settings: at 1 µM
[17] = molecular target: Fibroblast growth factor receptor 3 (Homo sapiens) (UniProt P22607); settings: at 10 µM
[18] = molecular target: Fibroblast growth factor receptor 4 (Homo sapiens) (UniProt P22455); settings: at 1 µM
Chain of Fibroblast growth factor receptor 4 (Homo sapiens) (P22455 22-802 limits assumed): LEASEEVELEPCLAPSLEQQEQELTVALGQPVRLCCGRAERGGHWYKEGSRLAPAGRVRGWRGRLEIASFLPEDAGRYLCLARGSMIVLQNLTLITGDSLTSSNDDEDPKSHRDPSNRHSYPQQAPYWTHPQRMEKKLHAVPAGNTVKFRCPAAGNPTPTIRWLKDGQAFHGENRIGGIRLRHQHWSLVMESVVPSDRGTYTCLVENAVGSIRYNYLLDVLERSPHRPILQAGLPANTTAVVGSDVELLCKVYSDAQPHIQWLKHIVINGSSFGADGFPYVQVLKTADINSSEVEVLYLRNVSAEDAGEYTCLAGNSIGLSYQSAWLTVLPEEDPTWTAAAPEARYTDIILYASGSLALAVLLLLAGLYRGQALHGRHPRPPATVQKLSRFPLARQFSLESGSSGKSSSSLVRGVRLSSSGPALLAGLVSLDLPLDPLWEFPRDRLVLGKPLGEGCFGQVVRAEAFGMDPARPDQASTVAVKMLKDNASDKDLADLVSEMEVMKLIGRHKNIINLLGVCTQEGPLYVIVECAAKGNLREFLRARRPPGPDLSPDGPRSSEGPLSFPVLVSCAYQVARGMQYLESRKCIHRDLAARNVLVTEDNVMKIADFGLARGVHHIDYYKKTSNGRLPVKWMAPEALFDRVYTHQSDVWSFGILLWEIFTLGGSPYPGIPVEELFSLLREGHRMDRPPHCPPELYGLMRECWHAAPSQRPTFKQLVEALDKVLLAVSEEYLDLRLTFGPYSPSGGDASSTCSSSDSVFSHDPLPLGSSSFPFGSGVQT

[19] = molecular target: Fibroblast growth factor receptor 4 (Homo sapiens) (UniProt P22455); settings: at 10 µM
[20] = molecular target: Tyrosine-protein kinase Fer (Homo sapiens) (UniProt P16591); settings: at 1 µM
Chain of Tyrosine-protein kinase Fer (Homo sapiens) (P16591 whole entry, looked up): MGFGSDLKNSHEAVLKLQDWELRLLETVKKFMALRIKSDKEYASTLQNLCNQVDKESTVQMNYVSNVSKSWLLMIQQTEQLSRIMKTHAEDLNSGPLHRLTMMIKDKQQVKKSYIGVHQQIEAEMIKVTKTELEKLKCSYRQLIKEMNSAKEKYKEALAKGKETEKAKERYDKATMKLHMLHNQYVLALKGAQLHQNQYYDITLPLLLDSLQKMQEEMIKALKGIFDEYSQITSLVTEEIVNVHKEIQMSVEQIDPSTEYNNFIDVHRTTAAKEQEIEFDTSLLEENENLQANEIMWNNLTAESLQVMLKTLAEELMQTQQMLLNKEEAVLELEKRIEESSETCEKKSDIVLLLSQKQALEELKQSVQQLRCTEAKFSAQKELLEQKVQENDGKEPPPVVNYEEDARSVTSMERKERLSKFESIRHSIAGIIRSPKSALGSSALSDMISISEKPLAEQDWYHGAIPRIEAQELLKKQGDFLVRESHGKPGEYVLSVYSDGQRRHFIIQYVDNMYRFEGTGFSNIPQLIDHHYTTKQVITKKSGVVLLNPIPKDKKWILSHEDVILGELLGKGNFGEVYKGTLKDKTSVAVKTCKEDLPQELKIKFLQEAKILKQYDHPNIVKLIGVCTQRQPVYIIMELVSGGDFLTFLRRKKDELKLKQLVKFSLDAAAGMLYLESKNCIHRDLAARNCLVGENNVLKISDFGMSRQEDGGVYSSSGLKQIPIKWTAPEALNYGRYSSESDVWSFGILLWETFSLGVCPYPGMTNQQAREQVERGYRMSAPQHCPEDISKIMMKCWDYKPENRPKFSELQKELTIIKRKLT

Row | SMILES | residual activity [1] [%] | residual activity [2] [%] | residual activity [3] [%] | residual activity [4] | residual activity [5] [%] | residual activity [6] [%] | residual activity [7] [%] | residual activity [8] [%] | residual activity [9] [%] | residual activity [10] [%] | residual activity [11] [%] | residual activity [12] [%] | residual activity [13] [%] | residual activity [14] [%] | residual activity [15] [%] | residual activity [16] [%] | residual activity [17] [%] | residual activity [18] [%] | residual activity [19] [%] | residual activity [20] [%]
1 | CN(C)c1ccc(/C=C2\C(=O)Nc3ccccc32)cc1 | 80 | 112 | 130 | 108% (inactive) | 123 | 97 | 121 | 115 | 82 | 82 | 62 | 61 | 10 | 94 | 38 | 89 | 64 | 122 | 110 | 109
2 | CC[n+]1c(/C=C/N(C)c2ccccc2)n(-c2ccccc2)c2ccc(-c3nc4ccccc4s3)cc21 | 56 | 136 | 129 | 131% (inactive) | 160 | 114 | 159 | 79 | 99 | 144 | 80 | 99 | 55 | 93 | 123 | 105 | 104 | 101 | 84 | 116
3 | COc1ccc(C(=O)Nc2sc3c(c2C(N)=O)CCCC3)cc1OC | 100 | 122 | 110 | 110% (inactive) | 122 | 98 | 120 | 87 | 97 | 119 | 78 | 87 | 118 | 86 | 99 | 104 | 109 | 107 | 99 | 108
4 | O=c1cc(-c2cccc3c2Sc2ccccc2S3)oc(N2CCOCC2)c1 | 92 | 112 | 126 | 119% (inactive) | 121 | 113 | 118 | 105 | 92 | 109 | 116 | 120 | 95 | 106 | 81 | 112 | 84 | 104 | 88 | 115
5 | COc1ccc(CNc2nc(N(CCO)CCO)nc3c2ncn3C(C)C)cc1 | 77 | 113 | 106 | 113% (inactive) | 107 | 87 | 77 | 91 | 101 | 91 | 64 | 89 | 67 | 101 | 80 | 103 | 109 | 116 | 104 | 91
6 | Cc1nc(-c2ccccc2)c(-c2ccncc2)o1 | 55 | 36 | 31 | 126% (inactive) | 107 | 105 | 79 | 118 | 110 | 111 | 98 | 120 | 83 | 86 | 74 | 121 | 114 | 109 | 99 | 101
